# Data taken from PubChem BioAssay (NCATS).
# Values without a mark were called inactive. Inconclusive results are not listed. Where a call stands in place of a potency, no number is given. The source made the active and inactive calls. The call rests on the fitted dose curve; in most records, active means well fitted curve in the direction sought with a large enough effect; inconclusive means small, poorly fitted or top-dose-only effect, or another doubt; inactive means no such curve, though single readings can be large; an effect the other way counts as inactive or inconclusive.
# Columns and labels:
# [1] = system: Zika virus NS2B-NS3 protease (linked construct); assay: Primary screen NINDS Rhodamine qHTS for Zika virus inhibitors (AID 1347160); further: nearly all actives have a fitted effect of over 55% in size; further: potency means the concentration at half of the fitted maximal effect
# Procedure, shortened: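 Rhodamine110-peptide cleavage (1.5 µM substrate) by 25 nM linked NS2B-NS3 enzyme at pH 8.0 (Tris, Tween 20), after 15 min RT preincubation with compounds; 15-min fluorescence change normalized to controls and Hill-fitted.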
# [2] = OV-KATE Cancer Cell Toxicity qHTS against the NCATS CANVASS Library (AID 1347345)
# Procedure, shortened: (§1)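 ATP content after 72 h treatment, detected by CellTiter-Glo luminescence (15min room-temperature development), reflects cell viability. Wells contained 1000 cells and received compounds at 11 concentrations.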
# [3] = HPAF-II Cancer Cell Toxicity qHTS against the NCATS CANVASS Library (AID 1347346); further: series mostly up to about 38 µM; nearly all actives have a fitted effect of over 55% in size
# Procedure, shortened: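 1000 HPAF-II cells/well; 4 h pre-incubation; 11-pnt compound titration; 72 h, 37 degrees C/5% CO2; CellTiter-Glo, 15 min RT; luminescence read.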
# [4] = U-118MG Cancer Cell Toxicity qHTS against the NCATS CANVASS Library (AID 1347351)
# Procedure, shortened: as §1
# [5] = HPAF-II 24hr Apoptosis Induction qHTS against the NCATS CANVASS Library (AID 1347356)
# Procedure, shortened: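 500 HPAF-II cells/well; compounds in 11-pnt qHTS; 24 h, 37 C/5% CO2; Caspase-Glo 3/7 added, 15 min RT dark; luminescence read. Doxorubicin control.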
# [6] = HEK293 18hr Apoptosis Induction qHTS against the NCATS CANVASS Library (AID 1347357)
# Procedure, shortened: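 Cells seeded at 500/well in DMEM + 10% FBS. Compounds pinned, 11 concentrations. 18 h, 37 degrees C/5% CO2. Caspase-Glo 3/7 added, 15 min RT dark, luminescence read.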
# [7] = HPAF-II 12hr Apoptosis Induction qHTS against the NCATS CANVASS Library (AID 1347358)
# Procedure, shortened: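 Caspase-Glo 3/7 luminescence (DEVD substrate) reports caspase activity in HPAF-II cells after 12 h compound treatment at 37 degrees C. Compounds were tested in an 11-point series. Doxorubicin served as control.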
# [8] = HEK293 24hr Apoptosis Induction qHTS against the NCATS CANVASS Library (AID 1347359)
# Procedure, shortened: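 HEK293 cells, 500 per well, exposed to an 11-point compound series for 24 hours at 37 degrees C. Caspase 3/7 activity read by Caspase-Glo luminescence (DEVD substrate) after 15 min at room temperature.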
# [9] = HEK293 12hr Apoptosis Induction qHTS against the NCATS CANVASS Library (AID 1347361)
# Procedure, shortened: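 Cells are seeded, dosed with an 11-point compound series and incubated 12 hours. Caspase-3/7 activity is detected by luminescent DEVD-substrate reagent after 15 minutes at room temperature.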
# [10] = target: Luciferin 4-monooxygenase (Photinus pyralis) (UniProt P08659); assay: Firefly luciferase counterscreen qHTS: Assay Interference Panel against the NCATS CANVASS Library (AID 1347363); further: series mostly up to about 57 µM
# Procedure, shortened: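 Purified P. pyralis luciferase (0.04 ug/mL, 4x reagent) added to Tris-acetate buffer with 0.013 mM D-luciferin, 0.013 mM ATP and 13.3 mM Mg-acetate; compounds preincubated 15 min, then luminescence read after 5 min, RT.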
# [11] = KB-3-1 Cancer Cell Toxicity qHTS against the NCATS CANVASS Library (AID 1347366); further: nearly all actives have a fitted effect of over 75% in size
# Procedure, shortened: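 Luminescence from CellTiter-Glo (10 min, room temperature) measured KB-3-1 viability after 72 hr compound exposure at 37C. Cells were seeded at 500/well and tested in an 11-point series.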
# [12] = qHTS for ATAD5 Agonist screened against the NCATS CANVASS Library (AID 1347367);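 further: luciferase reporter driven by ATAD5 which rises upon DNA damage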
# Procedure, shortened: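 HEK293T-ATAD5 luc reporter; 2000 cells/well; 5hr settle; cpd 11-pt qHTS; 16hr 37C 5% CO2 dark; viability by CellTiter-Fluor (AFC fluorescence); then luciferase luminescence, 30min RT.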
# [13] = MCF7 Cancer Cell Toxicity qHTS against the NCATS CANVASS Library (AID 1347369); further: series mostly up to about 46 µM
# Procedure, shortened: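 Cells seeded at 500/well, then compound pinned. Plates incubated 72 hr at 37C, 5% CO2. CellTiterGlo added; luminescence read.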
# [14] = qHTS for ATAD5 Antagonist screened against the NCATS CANVASS Library (AID 1347370);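 further: HEK293T cells carrying an ATAD5 luciferase reporter co-treated with 10 µM 5-fluorouridine; series mostly up to about 46 µM; nearly all actives have a fitted effect of over 65% in size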
# Procedure, shortened: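 HEK293T-ATAD5 luc reporter, 2000 cells/well; 5hr attach; cpd + 10 uM 5-FUrd; 16hr 37C, 5% CO2. Readouts: CellTiter-Fluor fluorescence (1hr), then Amplite luciferase luminescence (30min RT).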
# [15] = J3T Cancer Cell Toxicity qHTS against the NCATS CANVASS Library (AID 1347371)
# Procedure, shortened: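 Dog glioma J3T, 500 cells/well; cpd 11-pt qHTS; 72 hr, 37C/5% CO2; CellTiterGlo ATP luminescence readout.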
# [16] = target: Nuclear receptor subfamily 1 group I member 3 (Homo sapiens) (UniProt Q14994); assay: qHTS for Constitutive Androstane Receptor (CAR) Antagonist screened against the NCATS CANVASS Library (AID 1347372);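 further: cells stimulated with 50 nM CITCO agonist so inhibition reflects antagonism; series mostly up to about 46 µM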
# Procedure, shortened: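 Luminescence readout (ONE-Glo, 30 min RT) of CYP2B6-2.2kb reporter in HepG2-hCAR cells after 24hr, 37C treatment with compound against 50 nM CITCO; CellTiter-Fluor viability read beforehand.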
# [17] = target: Nuclear receptor subfamily 1 group I member 3 (Homo sapiens) (UniProt Q14994); assay: qHTS for Constitutive Androstane Receptor (CAR) Agonist screened against the NCATS CANVASS Library (AID 1347373);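 further: every well also contained 1.5 µM PK11195 alongside the test compound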
# Procedure, shortened: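 Luciferase read-out (ONE-Glo, 30 min RT) of CYP2B6-2.2kb promoter activity in double-stable HepG2-hCAR cells after 24hr compound exposure with 1.5uM PK11195 present; viability measured first by CellTiter-Fluor.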
# [18] = 10-beta competent E. coli microbial cell viability qHTS against the NCATS CANVASS Library (AID 1347376); further: series mostly up to about 46 µM
# Procedure, shortened: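 Luminescence from BacTiter-Glo ATP detection served as the viability read-out; bacteria (0.2 OD) had been incubated overnight at 37C with pin-transferred compounds at 11 concentrations.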
# [19] = Inflammasome Signaling qHTS Counterscreen: IL-1-beta AlphaLISA counterscreen against the NCATS CANVASS Library (AID 1347381);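 further: cell-free check with purified IL-1β in medium and no THP-1 cells; series mostly up to about 57 µM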
# Procedure, shortened: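 Here, no cellular stimulation occurs; compounds in an 11-point series meet 4 pg purified IL-1-beta directly. Bead-based AlphaLISA detection follows (1 h acceptor/antibody, then 30 min donor, dark, room temperature), with excitation at 680 nm.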
# [20] = Viability qHTS for inhibitors of the SERCaMP assay screened against the NCATS CANVASS Library (AID 1347400); further: series mostly up to about 92 µM; nearly all actives have a fitted effect of over 70% in size
# Procedure, shortened: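 CellTiter-Glo luminescence readout after 48 h compound exposure (11-pnt qHTS series) of SH-SY5Y-GLuc SERCaMP MJH297 cells seeded at 1000 cells/well; bortezomib positive control.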
# Nuclear receptor subfamily 1 group I member 3 (Homo sapiens), sequence (Q14994 whole entry, looked up): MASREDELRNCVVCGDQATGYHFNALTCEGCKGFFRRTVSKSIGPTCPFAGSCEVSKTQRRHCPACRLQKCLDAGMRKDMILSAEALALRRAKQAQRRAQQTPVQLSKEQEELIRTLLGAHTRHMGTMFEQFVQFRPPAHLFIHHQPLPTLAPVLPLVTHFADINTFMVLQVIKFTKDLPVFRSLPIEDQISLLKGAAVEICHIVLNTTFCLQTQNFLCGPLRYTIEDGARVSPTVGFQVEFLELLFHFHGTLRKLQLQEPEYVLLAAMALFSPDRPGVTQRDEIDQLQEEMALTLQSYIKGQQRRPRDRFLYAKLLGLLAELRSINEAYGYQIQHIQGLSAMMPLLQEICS
# Luciferin 4-monooxygenase (Photinus pyralis), sequence (P08659 whole entry, looked up): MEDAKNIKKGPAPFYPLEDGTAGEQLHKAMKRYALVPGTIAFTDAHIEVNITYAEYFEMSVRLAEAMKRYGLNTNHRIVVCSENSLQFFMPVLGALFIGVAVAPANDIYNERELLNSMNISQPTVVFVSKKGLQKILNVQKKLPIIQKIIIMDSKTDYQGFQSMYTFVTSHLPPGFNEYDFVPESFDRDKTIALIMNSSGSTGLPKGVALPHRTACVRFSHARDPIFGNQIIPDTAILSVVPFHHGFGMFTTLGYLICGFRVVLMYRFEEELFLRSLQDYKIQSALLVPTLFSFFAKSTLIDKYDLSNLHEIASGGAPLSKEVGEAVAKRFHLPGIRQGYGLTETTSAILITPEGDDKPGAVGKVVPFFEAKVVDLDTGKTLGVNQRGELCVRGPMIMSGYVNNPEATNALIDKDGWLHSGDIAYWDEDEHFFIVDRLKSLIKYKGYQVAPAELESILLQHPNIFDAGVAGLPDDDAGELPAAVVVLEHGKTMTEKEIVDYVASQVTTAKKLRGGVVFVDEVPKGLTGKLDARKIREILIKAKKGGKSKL
Compound,Potency [1],Potency [2],Potency [3],Potency [4],outcome [5],Potency [6],Potency [7],Potency [8],Potency [9],Potency [10],Potency [11],Potency [12],Potency [13],Potency [14],Potency [15],Potency [16],outcome [17],outcome [18],outcome [19],Potency [20]
O=Cc1ccc2n1C[C@@]1(OC2)O[C@H](CO)[C@@H](O)[C@@H]1O,inactive,inactive,inactive,inactive,inactive,inactive,inactive,inactive,inactive,inactive,inactive,inactive,inactive,inactive,inactive,inactive,inactive,inactive,inactive,inactive
CO[C@@H]1[C@H](O)[C@@H](C)O[C@@H](OC[C@@H]2C(C)OC(=O)/C=C/[C@H](C)C(O[C@@H]3O[C@H](C)CC4(OC(=O)O[C@@H]4C)C3O)[C@@H](C)CC(C)C(=O)CC[C@H]3OC23)[C@@H]1OC (some centres undefined),49.3 µM (active),inactive,inactive,inactive,inactive,inactive,inactive,inactive,inactive,inactive,inactive,inactive,inactive,,inactive,inactive,inactive,inactive,inactive,inactive
C=C(NC(=O)c1csc(-c2nc3c(cc2O)-c2nc(cs2)C(=O)NC(C(C)O)C(=O)N/C(=C(\C)O)c2nc(cs2)C(=O)NC2c4nc(cs4)C(=O)NC(COC(=O)c4c5c6c(cccc6n4O)COC(=O)[C@@H](OC4C[C@](C)(O)[C@H](N(C)C)[C@H](C)O4)C2OC5)c2nc-3cs2)n1)C(N)=O (some centres undefined),4.4 µM (active),inactive,inactive,inactive,inactive,inactive,inactive,inactive,inactive,inactive,inactive,inactive,inactive,inactive,inactive,inactive,inactive,inactive,inactive,inactive
Oc1ccc(C2c3c(O)cc(O)cc3[C@@H]3C(c4ccc(O)cc4)c4c(O)cc(O)cc4[C@H]23)cc1 (some centres undefined),34.9 µM (active),inactive,inactive,inactive,inactive,inactive,inactive,inactive,inactive,inactive,inactive,inactive,inactive,inactive,inactive,inactive,inactive,inactive,inactive,inactive
C/C=C/c1cc(OC)c2c(c1)[C@@H](C)[C@H](c1ccc(O)c(OC)c1)O2,55.3 µM (active),inactive,inactive,inactive,inactive,inactive,inactive,inactive,inactive,inactive,inactive,inactive,inactive,inactive,inactive,inactive,inactive,inactive,inactive,inactive
